# Measured values as given in PubChem BioAssay (EPA / NIEHS).
# Activity calls are given as the source filed them. How the source made its calls: active means hit-call score of the fitted dose curve at least 0.9, where 1 is the maximum; inactive means score below 0.9.
# What was measured:
# Conditions in all cases: mRNA level, 48 h; actives raise or lower the signal
# [1] = read-out: Tumor necrosis factor receptor superfamily member 6 (Homo sapiens) (UniProt P25445); test: LTEA_HepaRG_FAS: Life Technologies and Expression Analysis (LTEA) Assay for Fas cell surface death receptor (FAS) using HepaRG (AID 2283447)
# Outline: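 Differentiated HepaRG cells in serum-free induction medium were exposed 48 h to 8 half-log concentrations up to 100 uM in 0.5% DMSO, in duplicate. FAS mRNA was measured by qRT-PCR normalised to ACTB, GAPDH and POLR2A; bidirectional fit versus DMSO.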
# [2] = read-out: Fatty acid synthase (Homo sapiens) (UniProt P49327); test: LTEA_HepaRG_FASN: Life Technologies and Expression Analysis (LTEA) Assay for Fatty Acid Synthase (FASN) using HepaRG (AID 2283448);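 on AC50: differentiated human HepaRG liver cells in serum-free induction medium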
# Outline: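 In human HepaRG cultures, 48 h chemical exposure (up to 100 uM, 0.5% DMSO) preceded TaqMan qRT-PCR of FASN.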
# [3] = read-out: Cyclin Dependent Kinase Inhibitor 1A (CDKN1A), CDKN1A (gene 1026); test: LTEA_HepaRG_CDKN1A: Life Technologies and Expression Analysis (LTEA) Assay for Cyclin Dependent Kinase Inhibitor 1A (CDKN1A) using HepaRG (AID 2283450)
# Outline: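 Gain or loss of CDKN1A transcript is scored by bidirectional fitting against 0.5% DMSO vehicle. Human HepaRG cultures receive chemicals for 48 h across an 8-point series peaking at 100 uM; expression comes from qRT-PCR.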
# [4] = read-out: Cyclin D1 (CCND1), CCND1 (gene 595); test: LTEA_HepaRG_CCND1: Life Technologies and Expression Analysis (LTEA) Assay for Cyclin D1 (CCND1) using HepaRG (AID 2283451);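 on AC50: differentiated human HepaRG liver cells in serum-free induction medium; TaqMan qRT-PCR transcript level normalised to ACTB GAPDH and POLR2A housekeeping genes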
# Outline: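 Expression change is measured by qRT-PCR in HepaRG cells after 48 h treatment across eight concentrations topping at 100 uM, with duplicate wells and DMSO (0.5%) serving as baseline for bidirectional fitting.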
# [5] = read-out: catalase (CAT), CAT (gene 847); test: LTEA_HepaRG_CAT: Life Technologies and Expression Analysis (LTEA) Assay for catalase (CAT) using HepaRG (AID 2283452)
# Outline: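 HepaRG cells in serum-free induction medium, 0.5% DMSO vehicle, exposed 48 h in duplicate over 8 half-log concentrations from 100 uM. CAT mRNA measured by qRT-PCR, normalized to ACTB, GAPDH, POLR2A; bidirectional fit versus DMSO.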
# [6] = read-out: flavin-containing dimethylaniline monooxygenases 3 (FMO3), FMO3 (gene 2328); test: LTEA_HepaRG_FMO3: Life Technologies and Expression Analysis (LTEA) Assay for flavin-containing dimethylaniline monooxygenases 3 (FMO3) using HepaRG (AID 2283453);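 on AC50: differentiated human HepaRG liver cells in serum-free induction medium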
# Outline: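 Eight-point concentration-response in serum-free HepaRG cultures (top 100 uM, 0.5% DMSO, 48 h). Read-out: FMO3 mRNA level normalized to three endogenous control genes, fitted bidirectionally versus vehicle.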
# [7] = read-out: Cytochrome P450 (CYP1A1), CYP1A1 (gene 1543); test: LTEA_HepaRG_CYP1A1: Life Technologies and Expression Analysis (LTEA) Assay for Cytochrome P450 (CYP1A1) using HepaRG (AID 2283454)
# Outline: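 Using HepaRG cultures with 0.5% DMSO as vehicle, eight-concentration exposures (max 100 uM) lasted 48 h. Transcript levels were measured by TaqMan qRT-PCR and normalized to ACTB, GAPDH and POLR2A.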
# [8] = read-out: CFLAR gene, CFLAR (gene 8837); test: LTEA_HepaRG_CFLAR: Life Technologies and Expression Analysis (LTEA) Assay for CFLAR gene using HepaRG (AID 2283455)
# Outline: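 qRT-PCR read-out (Fluidigm/TaqMan) of CFLAR mRNA, normalized to three housekeeping genes, in differentiated human HepaRG cells after 48 h chemical exposure; 8-point half-log series from 100 uM in 0.5% DMSO; bidirectional curve fitting versus DMSO.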
# [9] = read-out: Forkhead box O1 (FOXO1), FOXO1 (gene 2308); test: LTEA_HepaRG_FOXO1: Life Technologies and Expression Analysis (LTEA) Assay for Forkhead box O1 (FOXO1) using HepaRG (AID 2283456)
# Outline: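 HepaRG, 48 h exposure, 8-pt half-log series from 100 uM in 0.5% DMSO, duplicates; Fluidigm qRT-PCR mRNA, housekeeping-normalised; bidirectional fit vs DMSO baseline.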
# [10] = read-out: growth arrest and DNA damage 45 (GADD45A), GADD45A (gene 1647); test: LTEA_HepaRG_GADD45A: Life Technologies and Expression Analysis (LTEA) Assay for growth arrest and DNA damage 45 (GADD45A) using HepaRG (AID 2283458)
# Outline: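 Eight-point concentration-response in HepaRG cells: 48 h chemical exposure, 0.5% DMSO vehicle, top dose 100 uM. Normalized qRT-PCR mRNA readout with bidirectional fitting relative to DMSO.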
# [11] = read-out: Forkhead box O3 (FOXO3), FOXO3 (gene 2309); test: LTEA_HepaRG_FOXO3: Life Technologies and Expression Analysis (LTEA) Assay for Forkhead box O3 (FOXO3) using HepaRG (AID 2283459)
# Outline: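 qRT-PCR readout of FOXO3 transcript, normalized to three housekeeping genes (ACTB, GAPDH, POLR2A); gain or loss fitted against 0.5% DMSO vehicle. HepaRG cells, 48 h chemical exposure, 8-point half-log series, top 100 uM.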
# [12] = read-out: ABC Transporter (ABCC3), ABCC3 (gene 8714); test: LTEA_HepaRG_ABCC3: Life Technologies and Expression Analysis (LTEA) Assay for ABC Transporter (ABCC3) using HepaRG (AID 2283462)
# Outline: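 Transcriptional change of ABCC3 in HepaRG after 48 h treatment, determined by qRT-PCR normalized to endogenous controls. Concentrations spanned eight half-log steps to 100 uM in 0.5% DMSO.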
# [13] = read-out: ABC Transporter (ABCB11), ABCB11 (gene 8647); test: LTEA_HepaRG_ABCB11: Life Technologies and Expression Analysis (LTEA) Assay for ABC Transporter (ABCB11) using HepaRG (AID 2283463)
# Outline: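 HepaRG, 48 h exposure, 8-pt half-log CRC top 100 uM, 0.5% DMSO vehicle, duplicates. Readout: TaqMan qRT-PCR of ABCB11 mRNA, housekeeping-normalized (ACTB/GAPDH/POLR2A). Bidirectional fit vs DMSO baseline.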
# [14] = read-out: ABC Transporter (ABCC2), ABCC2 (gene 1244); test: LTEA_HepaRG_ABCC2: Life Technologies and Expression Analysis (LTEA) Assay for ABC Transporter (ABCC2) using HepaRG (AID 2283464)
# Outline: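 After plating and 48 h culture, HepaRG medium is replaced with serum-free induction medium and chemicals are added (8 concentrations, max 100 uM, 0.5% DMSO) for 48 h. Total RNA then undergoes qRT-PCR for ABCC2 with housekeeping normalization.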
# [15] = read-out: Broad substrate specificity ATP-binding cassette transporter ABCG2 (Homo sapiens) (UniProt Q9UNQ0); test: LTEA_HepaRG_ABCG2: Life Technologies and Expression Analysis (LTEA) Assay for ABC Transporter (ABCG2) using HepaRG (AID 2283465)
# Outline: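 HepaRG, 48 h exposure, 8-pt half-log series from 100 uM, 0.5% DMSO vehicle, duplicates. Readout: ABCG2 transcript by qRT-PCR (Fluidigm array), housekeeping-normalized; bidirectional curve fit relative to DMSO baseline.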
# [16] = read-out: growth arrest and DNA damage 45 (GADD45B), GADD45B (gene 4616); test: LTEA_HepaRG_GADD45B: Life Technologies and Expression Analysis (LTEA) Assay for growth arrest and DNA damage 45 (GADD45B) using HepaRG (AID 2283461)
# Outline: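 Human HepaRG monolayers receive chemicals for 48 h at eight half-log concentrations, highest 100 uM, in 0.5% DMSO. Expression is measured by TaqMan qRT-PCR and normalized to ACTB, GAPDH and POLR2A.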
# [17] = read-out: ABC Transporter (ABCB1), ABCB1 (gene 5243); test: LTEA_HepaRG_ABCB1: Life Technologies and Expression Analysis (LTEA) Assay for ABC Transporter (ABCB1) using HepaRG (AID 2283460)
# Outline: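 HepaRG, 48 h exposure, 8-pt half-log series from 100 uM, 0.5% DMSO vehicle, duplicates. Readout: ABCB1 transcript by Fluidigm TaqMan qRT-PCR, housekeeping-normalized; bidirectional curve fit vs DMSO baseline.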
# [18] = read-out: Cyclin D2 (CCND2), CCND2 (gene 894); test: LTEA_HepaRG_CCND2: Life Technologies and Expression Analysis (LTEA) Assay for Cyclin D2 (CCND2) using HepaRG (AID 2283449);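 further: CCND2 transcript measured by TaqMan qRT-PCR and normalised to three housekeeping genes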
# Outline: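 HepaRG, 48 h dosing, 8-pt half-log curve from 100 uM, 0.5% DMSO; duplicate wells. Readout: CCND2 transcript by microfluidic qRT-PCR, housekeeping-normalised; bidirectional fit vs DMSO baseline.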
# Broad substrate specificity ATP-binding cassette transporter ABCG2 (Homo sapiens), sequence (Q9UNQ0 whole entry, looked up): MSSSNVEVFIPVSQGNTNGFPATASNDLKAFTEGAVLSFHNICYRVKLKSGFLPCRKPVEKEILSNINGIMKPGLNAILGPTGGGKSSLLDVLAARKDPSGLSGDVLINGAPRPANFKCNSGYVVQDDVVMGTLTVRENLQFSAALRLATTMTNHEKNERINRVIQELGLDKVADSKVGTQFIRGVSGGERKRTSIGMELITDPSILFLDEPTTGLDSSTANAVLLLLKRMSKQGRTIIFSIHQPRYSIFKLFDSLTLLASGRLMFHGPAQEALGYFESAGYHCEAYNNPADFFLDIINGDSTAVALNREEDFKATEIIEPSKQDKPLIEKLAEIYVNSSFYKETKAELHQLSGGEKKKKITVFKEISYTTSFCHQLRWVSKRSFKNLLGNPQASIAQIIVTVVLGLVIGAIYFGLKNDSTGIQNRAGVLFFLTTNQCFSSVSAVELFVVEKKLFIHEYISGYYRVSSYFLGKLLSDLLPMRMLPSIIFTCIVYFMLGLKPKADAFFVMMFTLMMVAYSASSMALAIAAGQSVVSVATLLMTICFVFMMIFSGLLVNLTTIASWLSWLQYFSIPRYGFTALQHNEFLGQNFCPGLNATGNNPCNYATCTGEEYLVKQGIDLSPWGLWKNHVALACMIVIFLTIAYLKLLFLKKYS
# Fatty acid synthase (Homo sapiens), sequence (P49327 whole entry, looked up): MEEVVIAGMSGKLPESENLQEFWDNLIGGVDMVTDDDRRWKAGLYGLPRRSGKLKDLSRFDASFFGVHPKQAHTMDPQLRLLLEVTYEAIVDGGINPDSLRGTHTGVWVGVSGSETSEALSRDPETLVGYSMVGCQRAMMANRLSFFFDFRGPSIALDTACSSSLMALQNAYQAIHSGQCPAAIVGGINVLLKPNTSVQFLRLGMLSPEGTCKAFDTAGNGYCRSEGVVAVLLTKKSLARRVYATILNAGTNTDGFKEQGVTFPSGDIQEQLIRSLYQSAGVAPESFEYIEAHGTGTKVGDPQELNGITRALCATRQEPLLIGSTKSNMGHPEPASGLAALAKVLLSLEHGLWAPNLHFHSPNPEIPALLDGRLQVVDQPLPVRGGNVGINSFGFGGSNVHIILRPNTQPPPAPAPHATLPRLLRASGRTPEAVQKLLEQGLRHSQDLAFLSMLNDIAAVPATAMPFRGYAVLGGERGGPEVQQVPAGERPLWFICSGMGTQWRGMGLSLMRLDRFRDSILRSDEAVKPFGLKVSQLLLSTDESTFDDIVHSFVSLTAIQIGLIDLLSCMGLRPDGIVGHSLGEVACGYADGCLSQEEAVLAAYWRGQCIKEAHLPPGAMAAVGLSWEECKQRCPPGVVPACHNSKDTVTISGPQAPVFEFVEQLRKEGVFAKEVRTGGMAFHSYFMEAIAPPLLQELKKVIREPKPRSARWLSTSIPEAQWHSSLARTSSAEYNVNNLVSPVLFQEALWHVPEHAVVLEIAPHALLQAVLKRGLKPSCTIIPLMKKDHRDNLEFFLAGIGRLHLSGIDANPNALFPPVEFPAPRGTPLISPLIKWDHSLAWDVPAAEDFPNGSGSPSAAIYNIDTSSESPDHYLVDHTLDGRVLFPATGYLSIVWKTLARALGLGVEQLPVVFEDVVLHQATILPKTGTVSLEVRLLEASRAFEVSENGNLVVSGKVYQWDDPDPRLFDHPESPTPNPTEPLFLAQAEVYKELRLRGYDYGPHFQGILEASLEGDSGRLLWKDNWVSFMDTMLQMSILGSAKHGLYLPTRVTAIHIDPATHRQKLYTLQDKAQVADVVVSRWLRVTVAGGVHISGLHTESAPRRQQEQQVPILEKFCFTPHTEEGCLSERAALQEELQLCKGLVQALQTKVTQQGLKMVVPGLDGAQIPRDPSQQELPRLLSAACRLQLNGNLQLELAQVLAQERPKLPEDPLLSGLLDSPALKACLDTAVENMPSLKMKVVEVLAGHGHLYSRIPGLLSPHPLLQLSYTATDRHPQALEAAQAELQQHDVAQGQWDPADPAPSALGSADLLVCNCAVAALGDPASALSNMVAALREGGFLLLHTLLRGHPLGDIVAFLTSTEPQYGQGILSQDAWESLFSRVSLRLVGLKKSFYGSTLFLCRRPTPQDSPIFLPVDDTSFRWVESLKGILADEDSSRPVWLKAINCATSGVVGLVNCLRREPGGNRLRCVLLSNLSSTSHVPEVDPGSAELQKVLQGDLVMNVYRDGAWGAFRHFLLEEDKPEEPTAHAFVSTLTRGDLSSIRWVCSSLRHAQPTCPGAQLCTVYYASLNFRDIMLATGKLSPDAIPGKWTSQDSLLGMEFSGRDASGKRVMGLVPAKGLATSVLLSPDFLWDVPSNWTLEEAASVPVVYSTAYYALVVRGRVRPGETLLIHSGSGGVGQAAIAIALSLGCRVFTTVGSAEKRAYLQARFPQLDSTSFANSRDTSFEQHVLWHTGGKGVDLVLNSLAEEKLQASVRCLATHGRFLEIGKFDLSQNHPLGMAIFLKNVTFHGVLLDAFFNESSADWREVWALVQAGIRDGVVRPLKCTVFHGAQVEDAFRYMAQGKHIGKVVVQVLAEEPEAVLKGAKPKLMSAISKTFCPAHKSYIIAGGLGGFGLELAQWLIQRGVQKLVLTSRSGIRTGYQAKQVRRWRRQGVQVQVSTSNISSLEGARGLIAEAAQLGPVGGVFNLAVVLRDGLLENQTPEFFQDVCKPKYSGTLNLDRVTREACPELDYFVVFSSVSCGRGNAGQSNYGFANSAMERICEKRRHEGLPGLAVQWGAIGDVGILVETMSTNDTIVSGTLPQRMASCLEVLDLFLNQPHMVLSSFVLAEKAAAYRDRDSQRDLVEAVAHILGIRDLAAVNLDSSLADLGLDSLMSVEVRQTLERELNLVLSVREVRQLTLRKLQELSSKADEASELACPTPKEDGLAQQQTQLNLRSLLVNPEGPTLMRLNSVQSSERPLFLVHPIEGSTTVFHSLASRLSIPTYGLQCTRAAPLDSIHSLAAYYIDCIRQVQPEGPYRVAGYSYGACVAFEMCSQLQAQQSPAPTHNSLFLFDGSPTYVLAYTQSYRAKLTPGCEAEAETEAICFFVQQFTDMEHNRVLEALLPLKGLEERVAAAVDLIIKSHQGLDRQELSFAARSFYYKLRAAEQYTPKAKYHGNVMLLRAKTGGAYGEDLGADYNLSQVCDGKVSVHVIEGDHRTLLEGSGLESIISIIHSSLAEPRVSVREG
compound,measurement,setting,value
CSC(=O)c1c(C(F)F)nc(C(F)(F)F)c(C(=O)SC)c1CC(C)C,outcome,[1],inactive
same,outcome,[2],inactive
same,outcome,[3],inactive
same,outcome,[4],inactive
same,outcome,[5],inactive
same,AC50,[6],86.8 µM (active)
same,AC50,[7],17.1 µM (active)
same,outcome,[8],inactive
same,outcome,[9],inactive
same,outcome,[10],inactive
same,outcome,[11],inactive
same,outcome,[12],inactive
same,AC50,[13],49.8 µM (active)
same,AC50,[14],9.66 µM (active)
same,outcome,[15],inactive
CNC(=O)N(C)c1nnc(C(C)(C)C)s1,outcome,[1],inactive
same,outcome,[2],inactive
same,outcome,[3],inactive
same,outcome,[4],inactive
same,outcome,[5],inactive
same,outcome,[6],inactive
same,AC50,[7],42.9 µM (active)
same,outcome,[8],inactive
same,outcome,[9],inactive
same,outcome,[10],inactive
same,outcome,[16],inactive
same,outcome,[12],inactive
same,outcome,[13],inactive
same,outcome,[14],inactive
same,outcome,[15],inactive
Cc1cc(C)nc(Nc2ccccc2)n1,outcome,[1],inactive
same,outcome,[2],inactive
same,outcome,[3],inactive
same,outcome,[4],inactive
same,outcome,[5],inactive
same,outcome,[6],inactive
same,AC50,[7],1.2 µM (active)
same,outcome,[9],inactive
same,outcome,[10],inactive
same,outcome,[11],inactive
same,outcome,[12],inactive
same,outcome,[13],inactive
same,outcome,[14],inactive
same,outcome,[15],inactive
COc1cc(OC)nc(NC(=O)NS(=O)(=O)c2ncccc2OCC(F)(F)F)n1,outcome,[1],inactive
same,outcome,[2],inactive
same,outcome,[3],inactive
same,outcome,[4],inactive
same,outcome,[5],inactive
same,outcome,[6],inactive
same,AC50,[7],21 µM (active)
same,outcome,[9],inactive
same,AC50,[10],50 µM (active)
same,AC50,[17],31.3 µM (active)
same,outcome,[16],inactive
same,outcome,[12],inactive
same,outcome,[13],inactive
same,outcome,[14],inactive
same,outcome,[15],inactive
CCCCOCN(C(=O)CCl)c1c(CC)cccc1CC,outcome,[1],inactive
same,outcome,[2],inactive
same,outcome,[3],inactive
same,outcome,[4],inactive
same,outcome,[5],inactive
same,outcome,[6],inactive
same,AC50,[7],74 µM (active)
same,outcome,[8],inactive
same,outcome,[9],inactive
same,outcome,[10],inactive
same,outcome,[11],inactive
same,outcome,[16],inactive
same,outcome,[12],inactive
same,outcome,[13],inactive
same,outcome,[14],inactive
same,outcome,[15],inactive
CCCCC(O)(Cn1cncn1)c1ccc(Cl)cc1Cl (stereo not drawn),AC50,[1],87.4 µM (active)
same,AC50,[2],85.7 µM (active)
same,outcome,[18],inactive
same,AC50,[3],35.4 µM (active)
same,AC50,[4],57.7 µM (active)
same,AC50,[5],73 µM (active)
same,AC50,[6],75.9 µM (active)
same,AC50,[7],12.9 µM (active)
same,AC50,[9],80.2 µM (active)
same,AC50,[10],89.9 µM (active)
same,outcome,[11],inactive
same,AC50,[17],11.8 µM (active)
same,AC50,[12],50 µM (active)
same,AC50,[13],68.6 µM (active)
same,AC50,[14],79.9 µM (active)
same,outcome,[15],inactive
CC(C)N1C(=O)c2ccccc2NS1(=O)=O,outcome,[1],inactive
same,outcome,[2],inactive
same,outcome,[3],inactive
same,outcome,[4],inactive
same,outcome,[5],inactive
same,outcome,[6],inactive
same,outcome,[7],inactive
same,outcome,[8],inactive
same,outcome,[9],inactive
same,outcome,[10],inactive
same,outcome,[12],inactive
same,outcome,[13],inactive
same,outcome,[14],inactive
same,outcome,[15],inactive
COCC(C)N(C(=O)CCl)c1c(C)csc1C (stereo not drawn),outcome,[1],inactive
same,outcome,[2],inactive
same,outcome,[3],inactive
same,outcome,[4],inactive
same,outcome,[5],inactive
same,outcome,[6],inactive
same,AC50,[7],50 µM (active)
same,outcome,[9],inactive
same,outcome,[10],inactive
same,outcome,[12],inactive
same,AC50,[13],50 µM (active)
same,AC50,[14],32.6 µM (active)
same,outcome,[15],inactive
OC(c1ccc(Cl)cc1)(c1ccc(Cl)cc1)C(Cl)(Cl)Cl,AC50,[1],50 µM (active)
same,AC50,[2],34.8 µM (active)
same,AC50,[3],83.7 µM (active)
same,outcome,[4],inactive
same,AC50,[5],71.2 µM (active)
same,AC50,[7],11.9 µM (active)
same,outcome,[8],inactive
same,AC50,[9],79.5 µM (active)
same,outcome,[10],inactive
same,outcome,[17],inactive
same,outcome,[12],inactive
same,AC50,[13],72.4 µM (active)
same,outcome,[14],inactive
same,AC50,[15],50 µM (active)
N#Cc1c[nH]cc1-c1cccc2c1OC(F)(F)O2,outcome,[1],inactive
same,AC50,[2],1.51 µM (active)
same,outcome,[3],inactive
same,AC50,[4],50 µM (active)
same,AC50,[5],74.9 µM (active)
same,AC50,[6],71.8 µM (active)
same,AC50,[7],77.2 µM (active)
same,AC50,[8],14.7 µM (active)
same,outcome,[9],inactive
same,outcome,[10],inactive
same,AC50,[11],12.3 µM (active)
same,outcome,[17],inactive
same,outcome,[12],inactive
same,AC50,[13],44.8 µM (active)
same,outcome,[14],inactive
same,AC50,[15],50 µM (active)
Nc1c(Cl)c(F)nc(OCC(=O)O)c1Cl,outcome,[1],inactive
same,outcome,[2],inactive
same,outcome,[3],inactive
same,outcome,[4],inactive
same,outcome,[5],inactive
same,outcome,[6],inactive
same,outcome,[7],inactive
same,outcome,[8],inactive
same,outcome,[9],inactive
same,outcome,[10],inactive
same,outcome,[17],inactive
same,outcome,[12],inactive
same,outcome,[13],inactive
same,outcome,[14],inactive
same,outcome,[15],inactive
